Shown is part of a subset that was picked to be rich in hits.
LASV entry inh: inhibitors of Lassa virus binding or cell entry. Lassa virus pseudotype entry inhibition, cell reporter. Potency, µM (doses to about 37.9 µM), for inactives: top-dose activity change, negative = inhibition, hits mostly inhibitors. actives 1.2% (n = 300,000). AID 540256; calls by dose curve; tested in HEK293 cells; also: potency is read from the fitted curve at half-maximal effect; % is scaled to controls: 0 for no effect and ±100 for the full control effect; nearly all actives have a fitted effect of over 50% in size
Shiga toxin inh: Shiga toxin inhibition; Vero cells, Shiga toxin protein synthesis inhibition reporter; inhibition, % at 38.7 µM; actives 9.2% (n = 290,000); in the data active = inhibition mostly above about 28%, no sharp cut-off; inactive = mostly below about 43%; also: 0% is about no effect
Cycloheximide cs: affects cycloheximide protein synthesis inhibition readout, counter-screen; max response, %; cell reporter, cycloheximide protein synthesis inhibition counterscreen; actives 12% (n = 300,000); in the data active = max response mostly above about 13%, no sharp cut-off; inactive = mostly below about 14%; also: read at 38.3 µM for the half of the compounds with a filed dose; 0% is about no effect
Vaccinia Venus: vaccinia inhibition (Venus reporter). AID 720580. Potency, µM (doses to about 36.5 µM), without a hit: at the highest dose activity change, negative = inhibition, most hits filed as inhibitors. Vaccinia virus Venus reporter expression, fluorescence. actives 0.46% (n = 330,000); calls by dose curve; tested in A549 cells; also: potency is read from the fitted curve at half-maximal effect; % is scaled to controls: 0 for no effect and ±100 for the full control effect; nearly all actives have a fitted effect of over 30% in size
MARV entry inh: blocks Marburg virus binding to or entry into cells. Potency, µM (series often up to 37.8 µM), for inactives: top-dose activity change, negative = inhibition, actives largely listed as inhibitors. Marburg virus pseudotyped entry inhibition, cell reporter. AID 540276. actives 1.8% (n = 300,000); calls by dose curve; tested in HEK293 cells; also: potency is read from the fitted curve at half-maximal effect; % is scaled to controls: 0 for no effect and ±100 for the full control effect
VACV mCherry inh: inhibitors of vaccinia virus infection (mCherry reporter signal) | Vaccinia virus mCherry reporter infection, fluorescence | Potency, µM (series often up to 36.5 µM), inactives show top-dose activity change, negative = inhibition, actives largely listed as inhibitors | actives 0.63% (n = 310,000) | AID 720579; calls by dose curve; tested in A549 cells; also: potency is read from the fitted curve at half-maximal effect; % is scaled to controls: 0 for no effect and ±100 for the full control effect; nearly all actives have a fitted effect of over 35% in size
* marks the source's active call; other numbers are inactive results; i = inactive; ? = inconclusive; nt = no result given; [ ] = another dose, or the depositor's remark.

SMILES | LASV entry inh | Shiga toxin inh | Cycloheximide cs | Vaccinia Venus | MARV entry inh | VACV mCherry inh
COc1ccc(SCC(=O)c2cc(C)c(OC(=S)N(C)C)c(C)c2)cc1 | ? | 67 | 48* | -13% | -3%[46.1 µM] | -4%
FC(F)(F)c1ccc(-c2nnc(-c3cccnc3)o2)cc1 | 0% | -6 | -3 | -14% | 0% | -18%
CCOC(=O)CNC(=O)c1sc2nc(C)cc(C)c2c1N | ? | 46 | 16 | -8% | 7% | i
COc1ccc(C(CC(=O)c2ccc(C)cc2)C(C#N)C#N)cc1OC (configuration not stated) | ? | 66* | 29* | ? | ? | ?
Cc1cc(OCc2cc(C(=O)NC(C)c3cnn(C)c3)no2)cc(C)c1Cl (configuration not stated) | nt | nt | nt | ? | nt | -1%
Cc1cccc(C(=O)OCc2cnc(Cl)s2)c1 | 13% | 12 | 11* | -8% | -2% | nt
CCOC(=O)c1c(NC(C)=O)sc2c(OCC(O)CN(CC)CC)c(Br)ccc12 (configuration not stated) | 2.5µM* | -28 | -25 | -15% | 11µM* | -12%
COc1ccc(Nc2cc(C(=O)NCCCN(C)C3CCCCC3)c3ccccc3n2)c(OC)c1 | ? | nt | nt | -13% | ? | -17%
Cc1ccc(C)n1-c1ccc(C(=O)Nc2ccccc2)cc1 | -19% | 98* | 34* | nt | -20% | nt
Cc1ccc(NC(=O)CCc2c(C)nn(-c3ccc(N4CCOCC4)nn3)c2C)cc1C | 18%[46.1 µM] | 50* | 20* | -20% | 5%[46.1 µM] | i
Cc1cc(Cl)cc(C)c1OCCn1ccnc1 | 3.5µM* | -5 | -6 | 14% | 1.3µM* | -22%
CC(C)(C)OC(=O)N1CCC(c2nnc(SCc3ccccc3)o2)CC1 | ? | nt | nt | 6% | 14%[46.1 µM] | -12%
CC(=O)Oc1ccccc1C(=O)C=Cc1cccc([N+](=O)[O-])c1 | ? | nt | nt | ? | ? | 14µM*
O=C(COC(=O)c1ccccn1)Nc1cc(Cl)ccc1Cl | 23% | -4 | 2 | -14% | 5% | -20%[1.46 µM]
CCN1CCc2c(OCC(=O)N3CCCc4ccccc43)cccc2C1=O | -7% | -15 | 6 | -4% | -14%[46.1 µM] | 3%
Cc1cc(C)c(C#N)c(SCc2nc3ccccc3c(=O)[nH]2)n1 | 3.2µM* | 27 | 17 | -19% | 1.1µM* | -19%
CC(C)C[C@@H](COCc1cccc(Cl)c1)N1CCN(C(=O)c2cccc(C(F)(F)F)c2)CCC1=O | nt | -3 | -1 | -8% | nt | 4%
CCSc1nnc(NC(=O)[C@@H](NC(=O)c2cccc(C)c2)C(C)C)s1 | 9% | -1 | -1 | -15% | -2% | i
O=c1[nH]c(CSc2nc3ccccc3s2)nc2ccccc12 | nt | 52* | 30* | nt | nt | nt
Cc1cc(C(=O)COc2cccc3cccnc23)c(C)n1C | ? | 2 | -1 | -23% | ? | -28%
CCn1c(COc2ccccc2)nc2ccccc21 | 25% | 36* | 24* | -19% | -1% | ?
O=C1CCCC(=NNC(=O)c2cc3ccccc3cc2O)C1 | ? | nt | nt | -7% | ? | -19%
Cc1ccc(C(=O)N/C(=C\c2ccc(-c3cc(Cl)ccc3Cl)o2)C(=O)NCc2cccnc2)cc1 | 11µM* | 88 | 42 | ? | ? | nt
C[C@H]1Cc2c(-c3ccccc3)nc3c(c2CO1)CN(S(=O)(=O)c1ccc2c(c1)OCCN2C)CC3 | ? | nt | nt | nt | -12%[14.2 µM] | nt
Nc1ccc(C(=O)C(=O)c2ccc(N)cc2)cc1 | nt | 2 | 6 | -18% | nt | i
SMILES | LASV entry inh | Shiga toxin inh | Cycloheximide cs | Vaccinia Venus | MARV entry inh | VACV mCherry inh
O=C(COC(=O)c1ccccc1Br)Nc1ccc2[nH]c(=O)[nH]c2c1 | ? | nt | nt | -17% | 14% | -8%
C=CCn1c(C)nnc1SCC(=O)Nc1ccc2c(c1)OCCO2 | -7% | nt | nt | -7% | 15% | i
O=C(O)/C=C/c1ccc2c(c1)S(=O)(=O)N(C1CCCC1)[C@H]2CC(=O)O | nt | nt | nt | -8% | nt | -12%
COc1ccc2nc(NC(=O)c3cccs3)sc2c1 | ? | 77* | 44* | -18% | 6.3µM* | i
COc1ccccc1Cn1c(/C=C/c2ccccc2)nc2ccccc21 | ? | 87* | 74* | -25% | ? | -27%
CC(C)CCn1c(=O)c(C(=O)Nc2ccccc2S(N)(=O)=O)c(O)c2ccccc21 | ? | 60 | 20 | ? | ? | ?
Nn1c(SCC(=O)Nc2ccc3c(c2)OCO3)nnc1-c1cccc(Cl)c1 | 13% | 12 | 7 | nt | 5% | nt
CC(=O)C(Sc1nnnn1-c1ccc(O)cc1)c1ccccc1 (configuration not stated) | nt | 14 | 9 | nt | nt | nt
CC(C)CCC(CCN1CCOCC1)c1ccc2c(c1)OCO2 (configuration not stated) | -22% | -11 | -2 | nt | 12µM* | nt
COC(=O)C[C@H]1C[C@H]2c3cc(NC(=O)Nc4ccc(C(F)(F)F)cc4)ccc3O[C@H]2[C@@H](CO)O1 | nt | nt | nt | -24% | nt | -2%
CC1(C)CC(=O)C=C(Nc2ccc(Cl)cc2)C1 | 8%[46.1 µM] | -11 | -3 | -3% | 0%[46.1 µM] | -11%
c1ccc2sc(-c3ccc4c(c3)OCO4)nc2c1 | 9.2µM* | 52* | 34* | nt | ? | nt
CCOc1ccccc1NC(=O)CSc1nc(=O)[nH]c2c1CCCC2 | ? | nt | nt | -8%[7.34 µM] | nt | -7%[7.34 µM]
Cc1cc(CNC(=O)c2cc(COc3ccc(F)c(F)c3)on2)nn1C | -13% | 64* | 46* | -10% | 29% | i
O=C1CN(c2ccccc2)C(=S)N1C(=O)c1ccc(Br)cc1 | ? | 96* | 43* | -16% | ? | -2%
CCOC(=O)c1cnc(-n2nc(C)cc2C)nc1NNc1cc(-c2ccccc2)nc(C)n1 | -1% | -5 | -3 | nt | -7% | nt
CC(=O)c1cccc(NC(=O)Nc2ccc3c(c2)CCC3)c1 | -10%[46.1 µM] | 41* | 35* | -16% | 9%[46.1 µM] | -8%
COCCCNc1oc(-c2ccc(COc3ccccc3C)o2)nc1C#N | -17%[46.1 µM] | nt | nt | -15% | ? | -9%
O=C(N/N=C/c1ccc[nH]1)c1ccc2c(c1)OCO2 | -9% | 109* | 37* | -4% | 0%[46.1 µM] | -17%
COc1ccc(-c2c(NC(=O)c3ccco3)n(C)c3ccccc3c2=O)cc1 | 4% | 10 | 0 | nt | ? | nt
Cn1c(=O)c2c(nc(Br)n2CC(=O)C23CC4CC(CC(C4)C2)C3)n(C)c1=O | ? | -3 | -1 | nt | 18µM* | nt
COC(=O)c1ccc(CSc2nnc(NC(=O)c3cc4c(s3)CCCC4)s2)cc1 | 10% | -1 | -3 | -27% | -16% | -7%[1.46 µM]
O=C(Nc1ccccc1F)c1oc2ccccc2c1NC(=O)C12CC3CC(CC(C3)C1)C2 | 13%[46.1 µM] | nt | nt | -8% | -6%[46.1 µM] | -6%
O=C(CNC(=O)c1cccc(Br)c1)N/N=C/c1ccc2c(c1)OCO2 | 13%[46.1 µM] | 79* | 24* | 6% | 22%[46.1 µM] | -8%
O=C(N/N=C/c1ccoc1)c1ccccc1 | nt | 61* | 37* | nt | nt | nt
CC1CCCN(Cc2csc(N)n2)C1 (configuration not stated) | 14%[46.1 µM] | -19 | -1 | -19% | -9%[46.1 µM] | -7%
C[C@@]12C=Cc3occc3[C@H]1CC[C@]13CC(=O)[C@@H](CC[C@H]12)C3 | nt | 2 | 15 | nt | nt | nt
Cc1ccc(C(=O)CSC2=C(C#N)C(c3ccco3)C3=C(CCCC3=O)N2)cc1 (configuration not stated) | ? | -18 | 18* | nt | ? | nt
